In the supplement of paper PMC3334620:
The full ranking holds about 33,000 sequences; the median of “E-score (-0.5 to 0.5)” is about -0.012, and the highest 2% start at about 0.29. This is one part of a sample in which the highest values are shown more often than they occur.

These sequences were tested against T1, Ybr033w (UniProt P38073) (assay: PBM E-score (8-mer binding enrichment) (E-score (-0.5 to 0.5)); higher = stronger / more preferred TF binding). Conditions: protein concentration: 200 nM; construct: GST-full length.
T1 sequence: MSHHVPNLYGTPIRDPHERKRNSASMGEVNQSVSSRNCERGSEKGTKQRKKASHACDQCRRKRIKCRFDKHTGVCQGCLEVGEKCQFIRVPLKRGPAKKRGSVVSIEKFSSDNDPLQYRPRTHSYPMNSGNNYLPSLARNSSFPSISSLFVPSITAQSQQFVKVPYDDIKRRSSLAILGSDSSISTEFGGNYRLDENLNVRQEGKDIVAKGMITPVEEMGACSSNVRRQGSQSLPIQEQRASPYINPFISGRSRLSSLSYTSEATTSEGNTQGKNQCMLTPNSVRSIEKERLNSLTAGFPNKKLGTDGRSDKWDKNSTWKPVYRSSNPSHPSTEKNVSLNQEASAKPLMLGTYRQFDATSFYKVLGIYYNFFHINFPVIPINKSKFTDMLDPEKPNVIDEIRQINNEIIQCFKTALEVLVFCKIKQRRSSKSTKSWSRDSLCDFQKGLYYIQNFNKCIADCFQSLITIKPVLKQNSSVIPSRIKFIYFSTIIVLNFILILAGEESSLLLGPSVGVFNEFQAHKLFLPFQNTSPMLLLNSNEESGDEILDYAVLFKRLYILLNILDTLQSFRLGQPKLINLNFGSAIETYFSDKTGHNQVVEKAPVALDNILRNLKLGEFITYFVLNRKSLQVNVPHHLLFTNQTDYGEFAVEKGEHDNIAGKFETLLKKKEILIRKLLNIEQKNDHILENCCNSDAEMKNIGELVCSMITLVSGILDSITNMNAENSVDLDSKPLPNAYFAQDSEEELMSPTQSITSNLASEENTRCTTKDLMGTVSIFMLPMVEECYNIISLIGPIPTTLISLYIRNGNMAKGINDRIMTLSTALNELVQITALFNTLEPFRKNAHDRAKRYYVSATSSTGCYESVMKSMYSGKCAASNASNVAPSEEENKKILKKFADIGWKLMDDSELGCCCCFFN
Summary of the method: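 PURExpress in vitro transcription/translation supplied GST-tagged yeast transcription factors, either full-length or DNA-binding domain. Applied at about 100-200 nM to universal all-10-mer Agilent arrays double-stranded by primer extension, the bound protein was detected with fluorescent anti-GST. E-scores, modified Wilcoxon-Mann-Whitney statistics, were given by the Universal PBM Analysis Suite to ungapped eight-base words pooled with their reverse complements after masliner normalisation.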

Row | Sequence | PBM E-score
1 | ATTTTATA | 0.309
2 | ATACGGTA | 0.125
3 | TGTCCACA | 0.134
4 | GAAATTAA | 0.294
5 | AGGAAAAA | 0.431
6 | GCGGGGAC | -0.22
7 | AAATGGCA | 0.101
8 | AGACTGTA | -0.175
9 | CTATTTGA | 0.227
10 | AATGCGAG | 0.291
11 | CCACAGGC | -0.336
12 | AAGCTTAC | 0.0655
13 | ACTTTGGA | 0.156
14 | AAATTCCC | 0.0364
15 | GGCCTACC | -0.113
16 | GCTATTTA | 0.132
17 | ATTATCGG | 0.0549
18 | AAATAAGG | 0.00755
19 | CAATGATA | 0.126
20 | CAGGAACG | -0.0646
21 | ATCTAGAC | 0.107
22 | ATTAACAG | 0.0928
23 | ATGAAGAG | 0.0478
24 | TGCATTAA | 0.256
25 | AAGTGAAA | 0.29

Row | Sequence | PBM E-score
26 | ATATTAAG | 0.285
27 | AAGTATAT | 0.302
28 | CGGAAGAG | -0.108
29 | CATATCAG | 0.0658
30 | AAAATTTT | 0.293
31 | CAAGAACC | 0.137
32 | AGGAAATC | -0.0432
33 | AATACATG | 0.222
34 | AGTGGCTG | -0.145
35 | AAAACTTC | 0.176
36 | GAATATCA | 0.259
37 | CACTGTTC | -0.00287
38 | AAATTATC | 0.418
39 | CATTATCG | 0.0618
40 | CACCTAGC | -0.236
41 | AAATATTT | 0.357
42 | AATTATCA | 0.324
43 | AGTATATA | 0.389
44 | CTATTCCA | 0.17
45 | ATTACTAA | 0.225
46 | CAATATTC | 0.219
47 | CGGTGAGC | -0.26
48 | AGGTCTTG | -0.128
49 | CCTGAGCA | -0.075
50 | ATTTGGCC | -0.0178

Row | Sequence | PBM E-score
51 | GCGCTGAA | -0.0684
52 | GCAAGCGC | -0.00847
53 | CACCTTAC | -0.00385
54 | ATTATTTC | 0.332
55 | ATATTTAC | 0.215
56 | ATTTACAG | 0.149
57 | ATGACAAC | 0.111
58 | AATATCAT | 0.294
59 | TAATATGA | 0.284
60 | GATTAATA | 0.328
61 | GAATATTC | 0.344
62 | AAAATTCG | 0.279
63 | TCCCCTAA | -0.208
64 | TTACAAAA | 0.268
65 | AAATATAA | 0.305
66 | GACGCAGA | -0.127
67 | AAATACTG | 0.172
68 | AAGTTGAA | 0.0758
69 | CTATTTCC | 0.276
70 | GAAGATAC | 0.17
71 | CGGAAAGA | -0.0353
72 | AAGTTTAC | 0.154
73 | CACTAATG | 0.0973
74 | ATTGTTTA | 0.296
75 | CTTGGCTC | -0.146

Row | Sequence | PBM E-score
76 | GTGATCAC | -0.181
77 | ACCTTTTG | -0.0505
78 | CCCTTACC | -0.131
79 | CGCCCCCC | -0.434
80 | CGATGCGC | 0.0464
81 | AGTATTTA | 0.301
82 | AAGTACTG | 0.112
83 | TAGAAGAA | 0.0772
84 | TAAGCTTA | 0.102
85 | ATTCTTAA | 0.0371
86 | ACGCGACT | -0.174
87 | GTGTGTGA | 0.0756
88 | AGAGTGTG | -0.0636
89 | CGCTCTAA | -0.0524
90 | GAATATTA | 0.315
91 | GTGGATTA | 0.164
92 | GATTCCGA | 0.129
93 | ATATCTTA | 0.281
94 | ATTCCGGG | 0.188
95 | CATATAAA | 0.174
96 | AATAATGG | 0.162
97 | AAAAAGTT | 0.314
98 | CTAATAAA | 0.28
